SMARCA2 activ: SMARCA2 (BRM) function activators, primary screen, cell-based, luminescence, high throughput. activation, % at 9.1 µM. AID 652017, 2013. hit rate 1% among 370,000. MG213 cells, MMTV-luciferase reporter, dexamethasone, overnight; in the data active = activation above about 7.8%;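 also: 0% = vehicle wells and 100% = reference activator wells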
HSF1 inhib: HSF1 inhibitors in luciferase reporter cells, primary screen, cell-based, NIH3T3, luminescence. NIH3T3-HGL HSE-luciferase, MG132-induced, luminescence 8 h; hits give low values. activity change, negative = inhibition, % at 7.5 µM (by protocol). hit rate 0.77% among 300,000;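 active = more than half of replicate wells show activity change below -50%, luminescence cut by over half; inconclusive = some wells, but at most half, below -50%; inactive = no replicate well below -50%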;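 also: luciferase reports HSF-1 transcriptional activity via heat shock element; 0% = median of DMSO wells and -100% = zero luminescence signal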
AI-2 QS modul: Vibrio harveyi AI-2 quorum sensing modulators, primary screen, JMH597 strain, luminescence/OD600 ratio; Vibrio harveyi JMH597 AI-2 luminescence/OD600 ratio, 9 h; hits give low values; strain lacks LuxN and CqsS sensors; 0 = neutral-control median; activity change, % at 7.5 µM; hit rate 0.4% among 300,000; in the data active = activity change below about -75%, passing the limit was not always enough; inconclusive = no clear call, values can overlap the other calls;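 also: luminescence divided by OD600 gain over 9 h not by final OD600 alone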
GAA850 FXN act: FXN promoter activators, primary screen, cell-based, luciferase luminescence, HEK293 lucGAA850 | HEK293 lucGAA850 FXN promoter luciferase reporter, 24 h; percent of 10 µM SAHA response | activation, % at 6 µM | hit rate 0.56% among 360,000 | AID 540364, 2011;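 active = activation above the average of all compounds screened plus 3 SD, cutoff fixed separately per campaign, cut at about 7.5% in these data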;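 also: 0% = DMSO wells and 100% = 10 µM SAHA wells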
HSP90 refold inh: HSP90 inhibitors, primary screen, cell lysate, luminescence; Heat shock protein HSP 90 (rabbit reticulocyte lysate; luciferase refolding); Rabbit reticulocyte lysate, luciferase refolding luminescence, 3 h; inhibition, % at 5.6 µM; hit rate 0.91% among 290,000;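 active = inhibition above the screen-wide mean plus 3 SD, computed separately per campaign, cut at about 16% in these data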;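 also: 0% = DMSO wells and 100% = 60 µM geldanamycin wells; inhibitors lower the luminescence because luciferase stays unfolded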
PG9 Ab binder: binders of HIV-1 gp120 antibody PG9, primary screen, biochemical, TR-FRET | HIV-1 gp120 / PG9 antibody interaction | TR-FRET gp120-PG9 antibody binding | inhibition, % at 6.7 µM | hit rate 0.43% among 360,000; in the data active = inhibition above about 8.5%
JMH597 growth: Vibrio harveyi growth inhibition, confirmation, counter-screen for AI-2 quorum sensing project, JMH597 strain, OD600 absorbance. shares compounds with AI-2 QS modul. 9 h; lacks LuxN and CqsS sensors. growth inhibition, % at 7.5 µM. hit rate 1% among 750. AID 2726, 2010;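 active = every replicate shows growth inhibition above 50%; inconclusive = at least half, but not all, replicates pass that cutoff; inactive = fewer than half of replicates pass it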
BB721 const-QS lum: luminescence inhibition in constitutive-on V. harveyi, confirmation, counter-screen for LuxS inhibitor project, strain BB721, luminescence readout; shares compounds with AI-2 QS modul; Vibrio harveyi BB721 luminescence, 9 h; inhibition, % at 7.5 µM; hit rate 95% among 750; AID 2727, 2010;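 active = inhibition above about 80% in every replicate, not just on average, limit read from the data; inconclusive = at least half of replicates past the limit, but not all; inactive = fewer than half of replicates past the limit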
BB721 growth: growth inhibition of V. harveyi BB721, confirmation, cytotoxicity control for AI-2 quorum sensing inhibitors, strain BB721, absorbance OD600. shares compounds with AI-2 QS modul. Vibrio harveyi BB721 growth, 9 h. growth inhibition, % at 7.5 µM. hit rate 3% among 750;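 active = every replicate shows growth inhibition above 50%; inconclusive = at least half but not all replicates above 50% inhibition; inactive = under half of replicates above 50% inhibition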
JMH597 AI-2 mod: Vibrio harveyi AI-2 signaling luminescence modulation – JMH597 strain, confirmation; shares compounds with AI-2 QS modul; Vibrio harveyi JMH597 AI-2 quorum sensing luminescence, 9 h; luxN and CqsS knockout, AI-2 only; inhibition, % at 7.5 µM; hit rate 97% among 750; AID 2736, 2010;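 active = every replicate shows more than 75% inhibition of signal versus neutral control wells; inconclusive = half to three quarters of replicates exceed 75% inhibition; inactive = fewer than half of replicates exceed 75% inhibition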
* hit, by the source's call; ? = inconclusive; / = no result shown. Shown are actives, neighbours in structure and some others; about 3.4% of the full set was active somewhere.

SMILES	SMARCA2 activ	HSF1 inhib	AI-2 QS modul	GAA850 FXN act	HSP90 refold inh	PG9 Ab binder	JMH597 growth	BB721 const-QS lum	BB721 growth	JMH597 AI-2 mod
O=C(CSc1ccccc1)Nc1ccc(S(=O)(=O)NCC2CCCO2)cc1 (stereo not drawn)	-1	-3	-97*	-2	-1	1	22	100*	-45	100*
Cc1c(O)ccc(C(=O)COc2ccccc2F)c1O	0	16	?	6	-2	2	29	89*	25	93*
Cc1ccccc1-c1nsc(SCC(=O)Nc2ccc3c(c2)OCO3)n1	2	5	10	3	-4	-2	/	/	/	/
COC(=O)C1CN(Cc2cn(Cc3ccc(C)cc3)nn2)CCS(=O)(=O)N1Cc1ccc(C)cc1 (stereo not drawn)	0	/	/	/	/	/	/	/	/	/
c1ccc(SCc2cc(-c3ccccc3)no2)cc1	5	46	-92*	5	-5	2	14	99*	-15	99*
O=C(Nc1ccccc1N1CCCC1)C1CCN(C(=O)c2ccc(Cl)cc2)CC1	6	-5	9	-3	/	-3	/	/	/	/
C(=N\c1ncnc2sccc12)/NOCc1ccccc1	-1	-11	-95*	-3	3	-1	-11	98*	-24	98*
c1ccc2c(c1)Cn1nnnc1-2	/	-30	24	2	-2	/	/	/	/	/
O=C(NCc1nc(-c2ccc(C(F)(F)F)cc2)no1)c1cccs1	-2	-7	-94*	-1	-1	-2	-19	96*	-13	97*
O=C(/C=C/c1ccco1)NCc1ccc(F)cc1	4	1	-85*	4	0	0	16	94*	16	96*
COc1ccc(C(=O)NC2CC2)cc1OC1CCN(Cc2cnn(C)c2C)CC1	-2	-8	22	2	-8	1	/	/	/	/
COC(=O)c1cc2c(c3c4cc(F)ccc4n(S(=O)(=O)c4ccc(OC)cc4)c13)C(=O)N(Cc1ccccc1OC)C2	-5	/	/	/	/	0	/	/	/	/
O=C(Nc1ccccc1C(F)(F)F)c1cc(-c2ccco2)on1	0	5	31	3	-3	1	/	/	/	/
Cc1ccc(CNC(=O)/C=C/c2cccs2)cc1	4	14	-96*	3	5	-4	0	99*	-10	99*
c1ccc(Oc2cc(-c3ccccc3)ncn2)cc1	3	15	-93*	2	-3	0	11	98*	10	98*
CC(=O)c1cccc(OCc2cc(C(=O)N(C)Cc3cnccn3)no2)c1	3	17	?	4	-5	-2	21	92*	15	95*
O=S(=O)(c1cccs1)N1CCN(CC(O)COc2cccc(Br)c2)CC1 (stereo not drawn)	-5	-1	-82*	3	3	-1	-1	88*	-9	93*
CC1(c2ccccc2)NC(=O)N(CC(=O)NCCC2=CCCCC2)C1=O (stereo not drawn)	-2	2	-90*	1	1	0	4	91*	-1	95*
CCCc1ccc(Oc2cn[nH]c2-c2ccc(O)cc2O)cc1	-2	/	?	2	-3	-2	/	/	/	/
O=C(Cc1ccc(Br)cc1)Nc1ccc(S(=O)(=O)NCC2CCCO2)cc1 (stereo not drawn)	-4	6	-96*	-1	2	0	31	99*	-173	99*
COc1ccc(N2C(=O)CC(Nc3ccc(C)cc3)C2=O)cc1 (stereo not drawn)	-1	-2	-5	-2	-2	-1	/	/	/	/
Cc1ccc(Cn2ncn(-c3ccccc3)c2=O)cc1	-1	20	?	1	0	-2	4	95*	26	97*
N#Cc1cnn2cc(-c3ncc(C(F)(F)F)cc3Cl)cnc12	-2	3	13	3	-1	1	/	/	/	/
O=C1CN(C(=O)COC(=O)CCCOc2ccccc2)c2ccccc2N1	0	/	-81*	2	5	0	-7	94*	-17	96*
Clc1ccc(-c2nnc3sc(-c4ccccn4)nn23)cc1	/	/	/	/	2	/	/	/	/	/
SMILES	SMARCA2 activ	HSF1 inhib	AI-2 QS modul	GAA850 FXN act	HSP90 refold inh	PG9 Ab binder	JMH597 growth	BB721 const-QS lum	BB721 growth	JMH597 AI-2 mod
Nn1c(SCC(=O)Nc2ccc(OC(F)F)cc2)nnc(Cc2ccccc2)c1=O	-1	-5	-92*	1	/	0	53	96*	?	97*
CC(Nc1ccc(Br)cn1)c1cc(Cl)ccc1O (stereo not drawn)	2	-3	-86*	2	5	1	34	96*	31	97*
COc1ccc(C2/C(=C(/O)c3ccc(F)cc3)C(=O)C(=O)N2CCCN(C)C)cc1 (stereo not drawn)	3	/	/	3	/	-2	/	/	/	/
Cc1cccc(CSc2nnc(-c3ccccn3)n2N)c1	-1	10	-90*	1	-2	1	-4	92*	3	94*
Cc1ccc(CNC(=O)Nc2cccc(C)c2)cc1	1	3	-90*	4	7	-2	12	99*	25	99*
C#CCN1C(=O)[C@]2(OCCC=C[C@H]2C)c2cc(OC)ccc21	-2	/	/	/	/	0	/	/	/	/
Cc1occc1C(=O)NCCCc1ccccc1	2	0	-78*	4	2	1	19	87*	11	91*
OC(c1ccccc1)(c1ccccc1)C1CCN(CCCNc2cccc(OC(F)(F)F)c2)CC1	-9	/	/	/	/	/	/	/	/	/
Cc1ccc(NC(=O)Cc2ccc(F)cc2)c(S(=O)(=O)N2CCOCC2)c1	-6	/	/	/	/	/	/	/	/	/
c1coc(-c2nc(-c3ccco3)c(-c3ccco3)nc2-c2ccco2)c1	0	0	23	0	3	2	/	/	/	/
CC(=O)Nc1ccc(Nc2ncnc3c2cnn3-c2ccccc2)cc1	6	2	20	-1	1	1	/	/	/	/
